Screening data deposited in PubChem by several laboratories.
Most compounds without a hit are left out; they make up all but 27% or so of the library.
CYP2C19 inhib: blockers of cytochrome P450 2C19 activity – biochemical, luminescence, ADME assay, primary screen; P33261; CYP2C19 Supersomes, luciferin-H EGE luminescence, 30 min; inhibition, % at 5 µM; 21% of 96,000 active;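 active = CYP2C19 inhibition above a set limit at 5 µM in the primary screen, cut at about 50% in these data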
Target sequence (P33261 whole entry, looked up): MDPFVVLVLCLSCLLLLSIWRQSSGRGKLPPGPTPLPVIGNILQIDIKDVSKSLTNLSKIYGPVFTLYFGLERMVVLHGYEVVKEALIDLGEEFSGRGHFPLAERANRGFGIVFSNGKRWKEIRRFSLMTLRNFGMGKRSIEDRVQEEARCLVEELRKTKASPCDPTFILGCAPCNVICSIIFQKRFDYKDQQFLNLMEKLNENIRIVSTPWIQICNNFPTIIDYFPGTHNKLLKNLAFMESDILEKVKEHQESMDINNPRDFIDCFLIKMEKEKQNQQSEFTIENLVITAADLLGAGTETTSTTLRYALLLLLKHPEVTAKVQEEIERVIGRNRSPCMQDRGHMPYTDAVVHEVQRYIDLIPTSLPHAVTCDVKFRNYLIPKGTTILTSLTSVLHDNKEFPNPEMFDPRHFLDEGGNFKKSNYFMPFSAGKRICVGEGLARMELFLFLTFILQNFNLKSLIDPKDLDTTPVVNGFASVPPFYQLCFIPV
CYP2C9 inh: blockers of cytochrome P450 2C9 activity – biochemical, luminescence, ADME assay, primary screen. P11712. CYP2C9 Supersomes, luciferin-H conversion. inhibition, % at 5 µM. 20% of 96,000 active;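 active = blocking of liver enzyme CYP2C9 beyond about 50% at 5 µM, limit read from the data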
CYP2C19 activ: human CYP2C19 activators, primary screen, biochemical, luminescence. Cytochrome P450 2C19 (Homo sapiens), P33261. recombinant CYP2C19, luciferin-H EGE luminescence; active compounds read high; 0 = fully inhibited enzyme, 1 = untreated enzyme. activation factor at 5 µM. 96,000 tested, under 10 active. AID 1025, 2008;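 active = activation factor of at least 2 at 5 µM in the primary screen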
Cav3 T inh: Cav3.2 calcium influx blockers – cell-based, Fluo-4 calcium fluorescence, FDSS, MLSMR library, primary screen; 4% of 100,000 active; B-score at 10 µM; Voltage-dependent T-type calcium channel subunit alpha-1H (Homo sapiens), O95180; Cav3.2-expressing cells; active compounds read low;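 active = single-dose well whose peak fluorescence ratio is a statistical outlier from its plate by either plate-standardised score or position-corrected B-score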
CYP2C9 act: human CYP2C9 activators, primary screen, biochemical, luminescence; 1.4% of 96,000 active; AID 1024, 2008; Cytochrome P450 2C9 (Homo sapiens), P11712; recombinant CYP2C9, luciferin-H conversion; active compounds read high; factor 1 = untreated enzyme, 0 = blocked; activation factor at 5 µM;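 active = activation factor of 2 or more for CYP2C9 at a 5 µM dose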
Hits are given with their value; i = inactive; nt = not tested or not shown.

SMILES | CYP2C19 inhib | CYP2C9 inh | CYP2C19 activ | Cav3 T inh | CYP2C9 act
CC1(C)Cc2noc(N)c2C(C)(C)N1OC(=O)c1ccco1 | nt | nt | nt | i | nt
CCN(CC)C(=O)c1[nH]cnc1C(=O)N[C@@H](CC(C)C)C(=O)OCc1ccccc1 | nt | nt | nt | i | nt
CCC1=C(OC(=O)N(CC)CC)N2C(=O)OC(=NCC(=O)OC)[C@]2(Cc2ccccc2)[C@H]2C1=CC[C@H]1C(=O)N(CC(=O)OC)C(=O)[C@H]12 | nt | nt | nt | i | nt
NC(=O)C1CCN(C(=O)c2ccco2)CC1 | nt | nt | nt | i | nt
COc1cc(-c2nnc(SCC(=O)N(Cc3ccccc3)C(C)(C)C)o2)cc(OC)c1OC | 85 | i | i | i | i
CCOc1ccc(NC(=O)CN2CCN(CC(=O)Nc3cc(OC)cc(OC)c3)CC2)cc1 | i | 59.0 | i | i | i
CCOC(=O)C1=C(C)N=C2c3ccccc3C(=O)C2C1c1ccccc1 (stereo not drawn) | i | 56 | i | i | i
CCOC(=O)C1=C(C)N=C(SC)N(C)C1c1ccccc1 (stereo not drawn) | i | i | i | i | i
COc1ccc(S(=O)(=O)N(CC(=O)N2CCN(C)CC2)c2ccccc2)cc1OC | i | i | i | i | i
O=c1sc2ccccc2n1CCCOc1ccccc1 | i | 62.2 | i | i | i
CCOC(=O)C(Sc1cc(C)nc(N)n1)C(C)=O (stereo not drawn) | i | i | i | i | i
COC(=O)c1ccc(NC(=S)Nc2ccc3ccccc3c2)cc1 | i | i | i | i | i
Cc1cc(C)c2cc(C#N)c(NCCOC(=O)c3ccccc3C)nc2c1 | 62 | 68 | i | i | i
O=C(c1oc(=O)c2ccccc2c1-c1ccccc1)N1CCN(C2CCCCC2)CC1 | 99 | 70 | i | i | i
Cc1ccc2nc(SCC(=O)NCc3ccco3)[nH]c2c1 | i | i | i | nt | i
Cc1cc2nnc(SCc3ccccc3)n2c(N)n1 | i | i | i | i | i
CCOc1ccc2nc(SCC(=O)c3cccs3)sc2c1 | 55 | i | i | i | i
C/C=C(/C)C(=O)OC1c2c(ccc3ccc(=O)oc23)OC(C)(C)C1OC(=O)/C(C)=C\C (stereo not drawn) | nt | nt | nt | -5.1 | nt
CCOCCc1nnc(NC(=O)CSc2ccccc2)s1 | i | i | i | i | i
COc1ccc(S(=O)(=O)N2CCN(c3ccccn3)CC2)cc1OC | 69.8 | i | i | i | i
Cc1ccc(CN2CCS(=O)(=O)CC2)cc1 | 65.8 | i | i | i | i
Cc1nc(C(=O)O)sc1C1(C)CC(c2cccc([N+](=O)[O-])c2)=NO1 (stereo not drawn) | nt | nt | nt | i | nt
CCCCNC(=O)c1sc2ncnc(N3CCc4ccccc4C3)c2c1C | i | 94 | i | -5.1 | i
CN(C)C(=O)Nc1cnc2ccccc2c1 | i | i | i | i | i
COc1cc(C(=O)N2CCN(c3ncnc4sc(C)c(C)c34)CC2)cc(OC)c1OC | 73 | 70 | i | i | i
SMILES | CYP2C19 inhib | CYP2C9 inh | CYP2C19 activ | Cav3 T inh | CYP2C9 act
COc1cc(NC(=O)C2CCCN2C(=O)C2CCC(C)CC2)cc(OC)c1OC (stereo not drawn) | i | i | i | i | i
COc1ccc(C(=O)Nn2c(SCC(=O)NCc3ccccc3)nc3ccccc3c2=O)cc1 | i | 74 | i | i | i
COc1ccc(CNC(=O)C2CC(=O)N(c3ccc(OCC(=O)N4C(C)CCCC4C)cc3)C2)cc1 (stereo not drawn) | i | 61 | i | i | i
Cc1cc(NC(=O)CCC(=O)N(Cc2cccs2)C(C(=O)NC2CCCC2)c2ccccc2)no1 (stereo not drawn) | nt | nt | nt | -8.7 | nt
Cc1cccc(NC(=O)CN(C)S(=O)(=O)c2ccc(Cl)cc2)n1 | i | i | i | i | i
CC(C)OP(=O)(OC(C)C)C(NC(=O)c1ccc(Br)cc1)c1ccccc1 (stereo not drawn) | i | i | i | i | i
C/C=C/c1ccc(OCCCn2cncn2)c(OC)c1 | 89 | 50 | i | i | i
O=C(CSc1nnc(-c2ccccc2Cl)n1Cc1ccco1)Nc1ccc2c(c1)OCCO2 | 90 | 93 | i | i | i
CCC(c1nnnn1C1CCCC1)N1CCN(c2ccccc2)CC1 (stereo not drawn) | i | i | i | i | i
O=C(CCc1nc(-c2ccccc2F)no1)NC1CCCCCC1 | i | i | i | i | i
